Reference: PubChem BioAssay AID645 (SRMLSC, 2007)
Screen size: about 65,000 compounds; about 450 (0.69%) were called active. Only a selection was taken, and actives are over-represented in it overall. Unmarked numbers belong to inactive results.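 Rule for the calls: active = HER2 level under 5% of the carrier-only control; inconclusive = no clear call, values can overlap the other calls; inactive = the rest.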

What follows are compounds tested against Receptor tyrosine-protein kinase erbB-2 (Homo sapiens) (UniProt P04626) (assay: reducers of endogenous HER2 protein levels – SKBR-3 cells, AlphaScreen, 66K library, primary screen (AID 645;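 note: 100% = DMSO carrier and 0% = 500 nM PU-H71 HSP90 inhibitor; lower value means stronger loss of Her2 protein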)). Settings: SKBR-3 HER2 protein level, 18-24 h, at 10 µM, active compounds read low.
Sequence of Receptor tyrosine-protein kinase erbB-2 (Homo sapiens) (P04626 whole entry, looked up): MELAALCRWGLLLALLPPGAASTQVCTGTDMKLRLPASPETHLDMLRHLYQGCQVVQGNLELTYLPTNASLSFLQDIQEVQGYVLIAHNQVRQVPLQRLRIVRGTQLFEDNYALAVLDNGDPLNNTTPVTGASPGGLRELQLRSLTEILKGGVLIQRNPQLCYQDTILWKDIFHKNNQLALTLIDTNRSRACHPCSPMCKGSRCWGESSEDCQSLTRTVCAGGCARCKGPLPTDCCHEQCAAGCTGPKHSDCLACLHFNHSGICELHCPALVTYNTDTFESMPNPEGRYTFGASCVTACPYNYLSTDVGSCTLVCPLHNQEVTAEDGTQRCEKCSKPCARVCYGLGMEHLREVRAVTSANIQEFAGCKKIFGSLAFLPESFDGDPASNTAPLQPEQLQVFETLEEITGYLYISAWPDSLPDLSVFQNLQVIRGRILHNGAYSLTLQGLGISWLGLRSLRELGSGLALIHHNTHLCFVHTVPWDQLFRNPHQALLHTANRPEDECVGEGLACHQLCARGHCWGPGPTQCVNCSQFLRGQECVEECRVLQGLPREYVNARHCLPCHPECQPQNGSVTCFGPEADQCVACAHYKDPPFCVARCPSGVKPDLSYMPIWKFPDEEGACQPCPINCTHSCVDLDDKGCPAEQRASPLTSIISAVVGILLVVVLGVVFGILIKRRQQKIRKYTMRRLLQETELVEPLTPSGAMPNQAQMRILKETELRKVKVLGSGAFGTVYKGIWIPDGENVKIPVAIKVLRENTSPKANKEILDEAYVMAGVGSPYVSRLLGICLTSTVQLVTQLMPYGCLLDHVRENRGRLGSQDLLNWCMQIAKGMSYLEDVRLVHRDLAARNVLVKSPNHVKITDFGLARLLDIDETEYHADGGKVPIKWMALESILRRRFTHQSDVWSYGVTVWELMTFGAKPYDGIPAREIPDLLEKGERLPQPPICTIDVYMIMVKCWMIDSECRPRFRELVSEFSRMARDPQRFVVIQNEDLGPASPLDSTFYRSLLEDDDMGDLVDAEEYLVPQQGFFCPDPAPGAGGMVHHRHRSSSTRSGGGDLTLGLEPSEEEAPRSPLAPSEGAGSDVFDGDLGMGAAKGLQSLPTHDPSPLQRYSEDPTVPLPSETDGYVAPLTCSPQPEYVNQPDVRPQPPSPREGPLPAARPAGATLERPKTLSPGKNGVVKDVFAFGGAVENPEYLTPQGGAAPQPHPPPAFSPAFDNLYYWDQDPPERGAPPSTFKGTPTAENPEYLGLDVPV
`CC(=O)NC1=NC(=O)CS1` was tested, and the HER2 level % of control was 76.7%.
`CCc1cc2c(=O)c(-c3ccon3)c(N)oc2cc1OC` was tested, and the HER2 level % of control was 49.1%.
`Cc1ccc(S(=O)(=O)N2CCC(C(=O)N[C@@H](C)C(=O)NCc3ccccc3)CC2)cc1` gave an HER2 level % of control of 102%.
For `OC1CN=C2Sc3ccccc3N2C1` (centres undefined), the HER2 level % of control was 119%.
For `COc1ccc(CN2CN(C(C)C)CSC2=S)cc1`, the HER2 level % of control was 10.7%.
`CCCc1nc(SCC(=O)Nc2ccccc2OC)c2c(=O)n(C)c(=O)n(C)c2n1` gave an HER2 level % of control of 31%.
`CCN1CCc2c(C#N)c(NCc3ccccc3)nc(NCCO)c2C1` was tested, and the HER2 level % of control was 94.1%.
For `CCOC(=O)C1CCCN(C(=O)CN(c2ccc(OC)cc2)S(=O)(=O)c2c(C)noc2C)C1` (centres undefined), the HER2 level % of control was 95.7%.
With `Fc1ccc2nc(-c3ccccc3)nc(SCc3nnc(-c4ccccc4)o3)c2c1` the HER2 level % of control was 67.9%.
`CCOC(=O)CNC(=O)CN1C(=O)CCSc2ccccc21` showed an HER2 level % of control of 106%.
`O=S(=O)(Nc1ccccc1N1CCOCC1)c1ccc(Cl)s1` was tested, and the HER2 level % of control was 95.5%.
In the case of `CCc1c(O)nc(SCC(=O)N2CCCCC2)n(-c2ccccc2C)c1=O`, the HER2 level % of control is reported as 114%.
Work on `Cc1cc(NC(=O)CCC(=O)N(c2cccc(F)c2)C(C(=O)NC2CCCC2)c2ccncc2)no1` (centres undefined) yielded an HER2 level % of control of 97%.
`CC(C)C1C2=C(CC(C)(C)CC2=O)ON1c1ccccc1` (centres undefined) showed an HER2 level % of control of 89.9%.
Compound `COc1ccc(N2CCN(CCNC(=O)c3nnc(Cc4c(F)cccc4Cl)o3)CC2)cc1` has an HER2 level % of control of 103%.
Compound `COC(=O)C1C(=O)c2c([nH]c(C(=O)OCCSC)c2C)CC1C` (centres undefined) has an HER2 level % of control of 99.8%.
In the case of `OC(COc1ccc2ccccc2c1)CN1CCOCC1` (centres undefined), the HER2 level % of control is reported as 113%.
In the case of `Cc1nnc(SCC(=O)NCc2cccs2)[nH]c1=O`, the HER2 level % of control is reported as 87.7%.
`COc1ccc(N2C(=O)CN=C2Nc2cccc(C)c2C)cc1OC` showed an HER2 level % of control of 70.2%.
For `Cc1ccc(S(=O)(=O)N2CCC(C(=O)N[C@@H](C)C(=O)NCCc3ccccc3)CC2)cc1`, the HER2 level % of control was -21.9% (active).
With `O=C1c2ccccc2C(O)N1Cc1ccccc1Cl` (centres undefined) the HER2 level % of control was 99%.
In the case of `COc1ccc(-c2nnc(SC(=O)N3c4ccccc4Sc4ccccc43)o2)cc1`, the HER2 level % of control is reported as -15.7% (active).
`Cc1ccccc1N1CC(c2nc3ccccc3[nH]2)CC1=O` (centres undefined) was tested, and the HER2 level % of control was 99.4%.
`COc1ccc(-c2n[nH]c(C)c2-c2ccc(OC)c(OC)c2)c(O)c1` was tested, and the HER2 level % of control was 82.6%.
With `CC(C)(C)NC(=O)Cn1nnc(-c2ccccc2Cl)n1` the HER2 level % of control was 75.9%.
`CC(=O)N1CCN(c2cccc(C)c2C)CC1` showed an HER2 level % of control of 110%.
In the case of `COC(=O)c1ccc(NC(=O)C(C)N2C(=O)c3ccccc3C2=O)cc1` (centres undefined), the HER2 level % of control is reported as -18.9% (active).
Work on `O=C(c1ccco1)N1CCN(C(=O)C2c3ccccc3Oc3ccccc32)CC1` yielded an HER2 level % of control of 100%.
With `COc1ccccc1-n1nnnc1S(=O)(=O)Cc1ccc(Cl)cc1` the HER2 level % of control was -1.27% (active).
For `CC(C)c1ccc(OCC(O)Cn2cnc3ccccc32)cc1` (centres undefined), the HER2 level % of control was 83.1%.
For `CCOC(=O)N1CCC(NC(=O)c2cnn3ccccc23)CC1`, the HER2 level % of control was 106%.
Compound `C=C(C)COc1ccc(-c2n[nH]c(C)c2-c2ccccc2)c(O)c1` has an HER2 level % of control of 68.6%.
`CNC(=O)c1cc2c(ccc3ccccc32)oc1=N` was tested, and the HER2 level % of control was 74.1%.
Compound `O=C1CCc2cc(S(=O)(=O)N3CCC(C(=O)NCc4ccccc4Cl)CC3)ccc2N1` has an HER2 level % of control of 90.7%.
Compound `CCn1cc(C(=O)NCC2CCCO2)c(=O)c2cc(S(=O)(=O)N3CCCCC3)ccc21` (centres undefined) has an HER2 level % of control of 108%.
Compound `O=C(CN1C(=O)CCC1=O)Nc1ccc(S(=O)(=O)N2CCOCC2)cc1` has an HER2 level % of control of 103%.
`Cc1nc(-c2ccc(NC(=O)c3cccs3)cc2)cs1` gave an HER2 level % of control of 103%.
With `CCCCc1nccn1CCn1ccnc1CCCC` the HER2 level % of control was 106%.
`Cn1c2c(c(=O)n(C)c1=O)C1c3ccccc3OCC1C(C)(C)O2` (centres undefined) showed an HER2 level % of control of 99.2%.
`O=C(NCCN=C1NS(=O)(=O)c2ccccc21)c1ccc(S(=O)(=O)N2CCOCC2)cc1` showed an HER2 level % of control of 108%.
With `CS(=O)(=O)N(CC(=O)N1CCN(Cc2ccc3c(c2)OCO3)CC1)c1ccc2c(c1)OCO2` the HER2 level % of control was 100%.
With `CCc1nc2ccccc2n(CCOCCOCCn2c(=O)c(CC)nc3ccccc32)c1=O` the HER2 level % of control was 91.8%.
`CC(C)(C)n1nnnc1C(c1ccc2ncccc2c1)N1CCSCC1` (centres undefined) showed an HER2 level % of control of 92.2%.
`CC1(C)CC(=O)NC=C(c2ccccc2)C1` was tested, and the HER2 level % of control was -32.3% (active).
`O=C(NCc1ccco1)C1CCCN(S(=O)(=O)c2cnc[nH]2)C1` (centres undefined) gave an HER2 level % of control of 105%.
Work on `O=c1ccn(Cc2ccccc2Cl)cc1` yielded an HER2 level % of control of 93.6%.
In the case of `O=C(N1CCOCC1)N1CCOCC1`, the HER2 level % of control is reported as 112%.
With `CSc1cccc(NC(=O)CSc2ccccc2)c1` the HER2 level % of control was 95.7%.
Compound `O=C(C(NS(=O)(=O)c1cccc2nsnc12)c1ccccc1)N1CCN(c2ccccn2)CC1` (centres undefined) has an HER2 level % of control of 70.8%.
